Results from PubChem BioAssay.
Values without a mark were called inactive. For some of these results: Measured potencies and affinities stand elsewhere. Activity calls are given as the source filed them. Unless noted, how the calls were made is not given here.

Assays:
[1] = antimalarial activity against Dd2 strain (AID 2302;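 active means growth inhibition above 50% at the single 2 µM test dose, taken to imply half-maximal potency below 2 µM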;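 further: 0% = DMSO untreated growth and 100% = chloroquine plus artemisinin killed control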); conditions: P. falciparum Dd2 in RBCs, LDH growth readout, 72 h; at 2 µM; active compounds read high
[2] = HepG2 cytotoxicity, primary screen, cytotoxicity control for P. falciparum antimalarial project, cell-based, ATP luminescence (AID 2303;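 active means inhibition above 50%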;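 further: 0% = DMSO wells and 100% = digitonin-killed cells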); conditions: HepG2 viability, 24-48 h, at 10 µM, active compounds read high
[3] = target: L-lactate dehydrogenase (Plasmodium falciparum (isolate CDC / Honduras)) (UniProt Q27743); experiment: PfLDH activity inhibition – cell lysate, 3D7 strain, counter-screen for P. falciparum growth inhibition project (AID 2304);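 further: 0% = vehicle and 100% = reference inhibitor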; conditions: P. falciparum 3D7 crude extract, LDH APAD/NBT absorbance; at 2 µM; active compounds read high
Chain of L-lactate dehydrogenase (Plasmodium falciparum (isolate CDC / Honduras)) (Q27743 whole entry, looked up): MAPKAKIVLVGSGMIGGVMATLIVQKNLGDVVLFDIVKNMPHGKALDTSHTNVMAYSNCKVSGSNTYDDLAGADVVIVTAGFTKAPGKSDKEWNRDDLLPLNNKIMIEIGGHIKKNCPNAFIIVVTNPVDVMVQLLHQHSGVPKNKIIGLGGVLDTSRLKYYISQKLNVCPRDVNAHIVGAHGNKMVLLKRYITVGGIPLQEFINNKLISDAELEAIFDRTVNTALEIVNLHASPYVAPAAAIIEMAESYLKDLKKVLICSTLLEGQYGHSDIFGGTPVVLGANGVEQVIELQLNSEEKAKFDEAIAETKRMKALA

[4] = inhibition of 3D7 malaria parasite growth – strain 3D7 (AID 2306);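 further: 0% = DMSO wells and 100% = chloroquine plus artemisinin control wells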; conditions: P. falciparum 3D7 erythrocytic growth, LDH absorbance, 72 h; at 2 µM; active compounds read high
[5] = target: Calcium-dependent protein kinase 1 (Plasmodium falciparum (isolate 3D7)) (UniProt P62344); experiment: PfCDPK1 kinase inhibitors, biochemical, TCAMS library (AID 1159585; cut-off not given, nearly all actives have IC50 up to about 0.98 µM;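 further: inhibitors leave more ATP so luminescence rises with inhibition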); conditions: recombinant PfCDPK1, Kinase-Glo ATP depletion luminescence
Chain of Calcium-dependent protein kinase 1 (Plasmodium falciparum (isolate 3D7)) (P62344 whole entry, looked up): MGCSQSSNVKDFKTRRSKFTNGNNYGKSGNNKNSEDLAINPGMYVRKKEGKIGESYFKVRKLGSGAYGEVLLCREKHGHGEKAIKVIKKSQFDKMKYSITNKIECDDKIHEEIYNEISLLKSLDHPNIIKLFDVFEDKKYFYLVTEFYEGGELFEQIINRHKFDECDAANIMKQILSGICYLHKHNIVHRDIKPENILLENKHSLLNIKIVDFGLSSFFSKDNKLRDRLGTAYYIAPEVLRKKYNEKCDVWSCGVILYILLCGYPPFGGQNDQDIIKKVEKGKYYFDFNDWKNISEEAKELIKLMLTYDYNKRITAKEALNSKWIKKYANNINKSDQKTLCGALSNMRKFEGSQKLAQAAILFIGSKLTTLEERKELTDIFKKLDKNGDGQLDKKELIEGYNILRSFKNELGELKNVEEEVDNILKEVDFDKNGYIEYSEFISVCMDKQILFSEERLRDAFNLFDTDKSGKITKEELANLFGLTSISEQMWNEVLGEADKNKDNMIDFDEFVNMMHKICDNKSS

[6] = target: Plasmodium falciparum protein kinase 6 (PK6, PF3D7_1337100) (UniProt Q8IDW1); experiment: PfPK6 kinase inhibitors, biochemical, TCAMS library (AID 1159586); conditions: recombinant PfPK6, Kinase-Glo ATP depletion luminescence
Chain of Plasmodium falciparum protein kinase 6 (PK6, PF3D7_1337100) (Q8IDW1 1-305): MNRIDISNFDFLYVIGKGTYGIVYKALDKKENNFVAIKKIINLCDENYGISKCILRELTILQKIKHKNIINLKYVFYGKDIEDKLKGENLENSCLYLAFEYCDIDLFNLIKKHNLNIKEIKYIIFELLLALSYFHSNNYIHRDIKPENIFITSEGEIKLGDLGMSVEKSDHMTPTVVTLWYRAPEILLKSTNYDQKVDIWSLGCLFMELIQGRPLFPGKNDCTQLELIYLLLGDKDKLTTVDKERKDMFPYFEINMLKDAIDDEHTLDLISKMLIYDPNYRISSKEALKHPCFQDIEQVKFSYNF

[7] = target: Protein kinase 7 (PK7), Plasmodium falciparum 3D7 (PF3D7_0213400) (UniProt Q7YTF7); experiment: inhibition of Plasmodium PK7 catalytic activity – biochemical, TCAMS antimalarial set, Kinase-Glo luminescence (AID 1159587); conditions: recombinant PfPK7, Kinase-Glo ATP depletion luminescence
Chain of Protein kinase 7 (PK7), Plasmodium falciparum 3D7 (PF3D7_0213400) (Q7YTF7 1-343): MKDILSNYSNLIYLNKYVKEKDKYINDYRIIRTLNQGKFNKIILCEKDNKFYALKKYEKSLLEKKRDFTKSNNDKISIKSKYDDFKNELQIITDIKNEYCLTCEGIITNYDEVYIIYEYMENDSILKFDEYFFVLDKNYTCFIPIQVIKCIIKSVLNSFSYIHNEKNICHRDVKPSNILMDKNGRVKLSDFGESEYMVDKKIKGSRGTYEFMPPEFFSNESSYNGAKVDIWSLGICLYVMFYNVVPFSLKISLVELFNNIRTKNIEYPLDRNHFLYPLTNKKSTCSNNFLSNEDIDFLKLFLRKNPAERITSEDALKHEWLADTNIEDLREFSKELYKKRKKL

[8] = target: Calcium-dependent protein kinase 4 (Plasmodium falciparum (isolate 3D7)) (UniProt Q8IBS5); experiment: PfCDPK4 kinase inhibitors, biochemical, TCAMS library (AID 1159588; cut-off not given, nearly all actives have IC50 up to about 0.91 µM); conditions: recombinant PfCDPK4, Kinase-Glo ATP depletion luminescence
Chain of Calcium-dependent protein kinase 4 (Plasmodium falciparum (isolate 3D7)) (Q8IBS5 whole entry, looked up): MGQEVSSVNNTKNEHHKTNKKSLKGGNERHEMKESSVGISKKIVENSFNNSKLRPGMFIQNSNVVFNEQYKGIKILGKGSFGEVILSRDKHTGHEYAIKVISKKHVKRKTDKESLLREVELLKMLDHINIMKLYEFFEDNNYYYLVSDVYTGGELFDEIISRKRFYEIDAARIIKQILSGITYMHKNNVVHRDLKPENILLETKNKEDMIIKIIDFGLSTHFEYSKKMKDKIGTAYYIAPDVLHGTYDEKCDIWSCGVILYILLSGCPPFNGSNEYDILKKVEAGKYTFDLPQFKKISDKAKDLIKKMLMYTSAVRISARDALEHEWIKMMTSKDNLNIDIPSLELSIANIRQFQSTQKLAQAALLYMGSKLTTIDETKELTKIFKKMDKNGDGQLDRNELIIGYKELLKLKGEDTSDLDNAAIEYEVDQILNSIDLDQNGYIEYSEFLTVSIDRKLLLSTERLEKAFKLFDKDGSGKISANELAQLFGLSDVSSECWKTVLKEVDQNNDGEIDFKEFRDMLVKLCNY

Compound	growth inhibition [1]	inhibition [2]	inhibition [3] [%]	growth inhibition [4]	outcome [5]	outcome [6]	outcome [7]	outcome [8]
COc1cc(NC2=NS(=O)(=O)c3cc(Cl)ccc3N2C)cc(OC)c1OC	100% (active)	-6%	-2	101% (active)	inactive	inactive	inactive	inactive
CN(C)CCCNCc1ccc(-c2ccc(CNCCOc3ccccc3)cc2)cc1	53% (active)	27%	0	100% (active)	inactive	inactive	inactive	inactive
CCc1nc2c(cnn2CC)c(NC2CCOCC2)c1CNC(=O)N1CCOCC1	48%	0%	4	98% (active)	inactive	inactive	inactive	inactive
Cc1ccc(-c2nc3ccc(C(=O)NC4CCC(N5CCCc6ccc(C#N)cc6C5)CC4)cc3[nH]2)cc1 (stereo not given)	49%	23%	-2	101% (active)	inactive	inactive	inactive	inactive
O=C(NC1CC1)c1ccc(N2CCC(Cc3ccccc3)CC2)nc1	92% (active)	13%	5	95% (active)	inactive	inactive	inactive	inactive
O=C(c1ccc(O)c(-c2cc(Cl)cc(Cl)c2)c1)N(CCO)CCO	62% (active)	1%	-9	94% (active)	inactive	inactive	inactive	inactive
Cc1c2ccc(N(C)c3ccnc(Nc4ccc5c(c4)nc(NC(C)C)n5C)n3)cc2nn1C	100% (active)	2%	-4	100% (active)	inactive	inactive	inactive	inactive
Cc1cc2ccc(-c3cccc(CN)c3)cc2nc1N	1%	-4%	-6	100% (active)	inactive	inactive	inactive	inactive
O=C(/C=C/c1ccc(Cl)c(Cl)c1)NCCCCCN1CCC(C(=O)Nc2ccc(F)c(Cl)c2)CC1	-3%	25%	2	100% (active)	inactive	inactive	inactive	inactive
COc1ccc2nccc(CCN3C[C@H](CNCc4ccc5c(n4)NC(=O)CS5)[C@H](O)C3)c2n1	26%	4%	-2	86% (active)	inactive	inactive	inactive	inactive
CC1CN(Cc2ccc(-c3cccc(-c4nc5ccc(F)cc5[nH]4)c3)cc2)CC(C)O1 (stereo not given)	20%	28%	-3	93% (active)	inactive	inactive	inactive	inactive
CC1(C)N=C(N)N=C(N)N1OCCSc1ccccc1	95% (active)	68% (active)	3	95% (active)	inactive	inactive	inactive	inactive
COc1ccccc1CN1CCC(NC(=O)c2ccc(-c3ccc(N(C)C)cc3)s2)CC1	38%	29%	-2	90% (active)	inactive	inactive	inactive	inactive
COc1c(CNCCCCCCNCc2c(OC)c(OC)c3ccccc3c2OC)c(OC)c2ccccc2c1OC	98% (active)	100% (active)	-2	96% (active)	inactive	inactive	inactive	inactive
COc1ccc2c(NN=Cc3ccccc3Cl)ccnc2c1	46%	10%	-6	99% (active)	inactive	inactive	inactive	inactive
O=S1c2ccccc2Sc2ccccc21	-1%	48%	6	99% (active)	inactive	inactive	inactive	inactive
Cc1ccc(-n2nc(-c3ccccc3)c3cc(C(=O)NCCN)sc32)cc1	43%	28%	2	92% (active)	inactive	inactive	inactive	inactive
CN1C(C)(C)CC(NC(=O)c2ccc(-c3nc4ccc(Cl)cc4[nH]3)cc2)CC1(C)C	36%	23%	-3	99% (active)	inactive	inactive	inactive	inactive
CC(C)NCc1ccc(-c2cccc(NC(=O)c3ccc(Cl)cc3)c2)cc1	82% (active)	20%	-7	100% (active)	inactive	inactive	inactive	inactive
CC(CON1C(N)=NC(N)=NC1(C)C)c1ccc(Cl)cc1Cl (stereo not given)	95% (active)	64% (active)	0	97% (active)	inactive	inactive	inactive	inactive
